In PubChem BioAssay (NCATS):
Inconclusive results are not listed. Active and inactive are the calls of the source. Unless noted, calls follow the shape of the dose curve; as a rule, active = well fitted inhibition curve with a large enough effect; inconclusive = small, poorly fitted or top-dose-only effect; inactive = flat fitted curve, though single readings scatter.

Key:
[1] = biological target: Mitogen-activated protein kinase 10 (Mus musculus) (UniProt Q61831); test: JNK3 AlphaScreen Assay (AID 530; active = well fitted curve in either direction with a large enough effect, not every such curve was filed as active;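 also: kinase came from lysate of stimulated human HepG2 cells; signal reports phosphorylation of biotinylated GST-cJun 1-79 at Ser73 with 10 µM ATP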)
Outline: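 Room-temperature AlphaScreen kinase assay; pre-activated HepG2 lysate as JNK3 source, biotin-GST-cJun(1-79) substrate, 10 uM ATP, compound 15 min preincubation.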

CP335 = test: qHTS profiling for inhibitors of Plasmodium falciparum proliferation (AID 504749); also: nearly all actives have a fitted effect of over 60% in size; details: P. falciparum in erythrocytes, SYBR Green DNA, 72 h; series mostly up to 28.7 µM
Outline: (§1)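 Three-day growth assay of blood-stage parasites in erythrocytes (0.3% parasitemia, 2.5% hematocrit) at 37 C, 5% CO2, quantified by SYBR Green DNA staining after overnight detergent lysis.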

DIV14 = test: as above; details: P. falciparum in erythrocytes, SYBR Green DNA, 72 h; series mostly up to 28.7 µM
Outline: as §1

ICS = test: as above; details: P. falciparum in erythrocytes, SYBR Green DNA, 72 h; series mostly up to 28.7 µM
Outline: as §1

PC26 = test: as above; details: P. falciparum in erythrocytes, SYBR Green DNA, 72 h; series mostly up to 28.7 µM
Outline: as §1

[2] = S16 Schwann cell PMP22 intronic element beta-lactamase assay (AID 624044; calls by dose curve; also: nearly all actives have a fitted effect of over 15% in size); details: S16 rat Schwann cells, PMP22 element beta-lactamase FRET, 24 h; ratio activity, negative = inhibition: at 38.3 µM (top of the series)
Outline: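 Rat S16 Schwann cells with beta-Lac driven by a PMP22 intronic element, compound-treated 24 h at 37 °C. LiveBLAzer FRET B/G read: 460 nm normalized to potassium clavulanate vs DMSO; 535 nm FRET as viability; concentration-effect curves classified.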

Measured: Potency

COC(=O)[C@H]1C[C@@H]1[C@H](NS(=O)(=O)c1ccc(-c2ccccc2)cc1)c1ccccc1
inactive: [1]

CO/N=C(/C(=O)N[C@@H]1C(=O)N2C(C(=O)O)=C(CSc3cnns3)CS[C@H]12)c1csc(N)n1
inactive: CP335 | DIV14 | ICS | PC26

CCN(CC)C(=O)[C@@]1(c2ccccc2)C[C@@H]1CN
inactive: [2] | CP335 | ICS

CCCCCCCCCCCCCCCC(=O)OC[C@H](O)[C@H]1OC[C@@H](O)[C@@H]1O
inactive: [2] | CP335 | ICS | PC26
